Source: PubChem BioAssay
rRNA inh HTS: inhibitors of bacterial rRNA selective over humanized ribosomes; 350,000 tested, 1.6% active; E. coli WT GFP vs humanized-ribosome RFP mutants, fluorescence, 24 h; active compounds read low; DMSO median 0, no signal -100; GFP signal change (wild-type ribosome), % (test concentration not listed);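 active = significant combined selectivity score with lowered wild-type GFP, culture density cut under 30%, mutant RFP and density less affected; inactive = any of these conditions unmet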
DENV2 CPE rescue: protects cells from dengue virus 2 cytopathic effect; DENV2-infected cells, cytopathic effect rescue, plate reader; CPE inhibition, % at 9.99 µM; 350,000 tested, 1.7% active; AID 651640; in the data active = CPE inhibition above about 20%, passing the limit was not always enough; inconclusive = no clear call, values can overlap the other calls; tested in BHK-21 cells;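 note: 0% = median of neutral control wells and 100% = median of positive control wells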
PGC1a acetyl inh: modulators of PGC1a acetylation; U2OS PGC1a acetylation, AlphaScreen anti-acetyl-lysine; with virally co-expressed GCN5 acetyltransferase; inhibition, % at 15.6 µM; 350,000 tested, 0.17% active; AID 651687;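 active = every replicate shows inhibition of at least 40%; inconclusive = mean inhibition at least 40% but some replicate below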;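 note: 0% = neutral control wells and 100% = positive control wells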
INS-1E GSIS act: primary screen for activators of insulin secretion dependent on glucose, INS-1E cells, GLuc reporter luminescence; INS-1E GLuc reporter insulin secretion, 2-3 h; activation, % at 16.6 µM; 370,000 tested, 0.61% active; AID 743287;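 active = lowest replicate activation of at least 40%, so every replicate reaches that level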;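 note: 0% = median of neutral control wells and 100% = median of IBMX positive control wells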
CaV13 FRET inh: Primary screen for inhibitors of IQ motif and Ca2+-dependent inactivation inhibitor domain binding in CACNA1D, Förster resonance energy transfer in living cells, … | HEK cells, CFP/YFP FRET ICDI-IQ, plate reader, 10 min; percent FRET-ratio fall versus neutral wells | inhibition, % at 12.3 µM | 340,000 tested, 0.098% active | AID 743397;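 active = mean replicate inhibition of at least 30% and at least 1% of replicates passing that level; inconclusive = only one of the two criteria is met; inactive = neither criterion is met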;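 note: 0% = median of the neutral control wells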
ERAP1 inh: inhibitors of human ERAP1 aminopeptidase. recombinant ERAP1, Leu-AMC fluorescence, 60 min. inhibition, % at 10.7 µM. Q9NZ08. 340,000 tested, 0.15% active. AID 652197;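 active = mean replicate inhibition of at least 30%, or all replicates individually reaching that 30% level; inactive = mean below 30% and not every replicate reaching it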;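 note: 0% = neutral control wells and 100% = L-leucinethiol positive control wells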
Target sequence (Q9NZ08 whole entry, looked up): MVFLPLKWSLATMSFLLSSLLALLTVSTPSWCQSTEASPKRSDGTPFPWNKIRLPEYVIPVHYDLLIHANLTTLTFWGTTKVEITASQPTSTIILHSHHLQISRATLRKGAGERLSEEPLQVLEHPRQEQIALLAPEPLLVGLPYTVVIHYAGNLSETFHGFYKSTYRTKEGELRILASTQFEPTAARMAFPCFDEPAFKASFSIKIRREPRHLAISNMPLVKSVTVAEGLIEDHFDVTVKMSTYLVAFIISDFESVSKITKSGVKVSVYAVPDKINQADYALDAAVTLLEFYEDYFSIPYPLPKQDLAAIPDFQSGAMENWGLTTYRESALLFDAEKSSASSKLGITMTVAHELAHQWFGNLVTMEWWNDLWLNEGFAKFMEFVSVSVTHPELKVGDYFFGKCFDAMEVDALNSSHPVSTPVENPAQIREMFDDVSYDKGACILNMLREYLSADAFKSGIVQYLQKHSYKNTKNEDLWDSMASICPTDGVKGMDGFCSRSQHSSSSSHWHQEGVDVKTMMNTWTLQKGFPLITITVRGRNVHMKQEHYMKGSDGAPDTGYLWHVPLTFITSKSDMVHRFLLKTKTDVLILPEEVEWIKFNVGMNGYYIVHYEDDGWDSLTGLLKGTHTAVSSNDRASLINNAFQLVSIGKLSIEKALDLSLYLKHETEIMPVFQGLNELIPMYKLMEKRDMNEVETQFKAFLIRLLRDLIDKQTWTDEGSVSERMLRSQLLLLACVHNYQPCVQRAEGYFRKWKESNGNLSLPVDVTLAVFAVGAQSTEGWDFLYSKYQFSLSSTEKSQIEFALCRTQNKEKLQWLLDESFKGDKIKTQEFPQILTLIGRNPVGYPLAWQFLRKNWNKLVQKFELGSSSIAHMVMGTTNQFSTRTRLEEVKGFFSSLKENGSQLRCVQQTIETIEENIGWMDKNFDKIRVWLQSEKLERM
Active calls of the source: *; u = inconclusive; x = not tested or not shown. Hits are enriched below; roughly 3.2% of the tested compounds scored in any of these assays.

SMILES	rRNA inh HTS	DENV2 CPE rescue	PGC1a acetyl inh	INS-1E GSIS act	CaV13 FRET inh	ERAP1 inh
C[C@H]1CN([C@@H](C)CO)C(=O)c2cc(NC(=O)C3CC3)ccc2O[C@@H]1CN(C)CC1CCCCC1	6	8	-9	0	x	4
CO[C@@H]1CN(C)C(=O)c2cc(NC(=O)C3CCC3)ccc2OC[C@@H](C)N(C)C[C@H]1C	2	2	-5	8	x	x
C[C@H]1CN([C@@H](C)CO)S(=O)(=O)c2ccc(C3=CCCC3)cc2O[C@@H]1CN(C)S(=O)(=O)c1ccc(F)cc1	1	69*	-7	1	x	-2
Cn1nnnc1Sc1ncnc2scc(-c3ccc(C(F)(F)F)cc3)c12	-11	3	-34	-12	-5	6
C[C@H]1CCCCO[C@H](CN(C)Cc2ccc(C(=O)O)cc2)[C@@H](C)CN([C@@H](C)CO)C(=O)c2cc(NS(=O)(=O)c3cccs3)ccc2O1	3	-4	1	22	x	0
C[C@@H]1CN([C@@H](C)CO)C(=O)c2cc(C3=CCCCC3)cnc2O[C@@H]1CN(C)C(=O)Cc1ccccc1	-1	46*	16	-2	x	-1
Cc1ccccc1CSCC(=O)Nc1ccccc1Br	-23*	-4	x	-22	-20	3
O=C(c1ccccc1)N1CC[C@H]2[C@H](CO)Nc3ccc(C#Cc4cccc(F)c4)cc3[C@H]21	-2	64*	8	7	x	x
O=C(c1cccnc1)n1nc(NCc2ccccc2)nc1NCc1ccccc1	-35*	3	-4	-31	-7	-1
COc1cccc(-c2cnc3c(c2)C(=O)N([C@H](C)CO)C[C@@H](C)[C@@H](CN(C)CC2CC2)O3)c1	x	x	-5	x	x	x
CC#C[C@@H](CC)c1ccc2ccn(C)c2c1	15	58*	x	0	-7	0
N#Cc1sc2nc(C3CC3)cc(-c3ccccc3)c2c1N	-10	-4	-16	49*	-3	-3
CO[C@@H](CN(C)C(=O)c1cc(Cl)cc(Cl)c1)[C@H](C)CN(C(=O)Nc1ccc(F)cc1)[C@@H](C)CO	-6	92*	8	-15	x	-2
Cc1cc(=O)oc2c(CN3CCN(CCO)CC3)c(O)ccc12	8	10	x	x	-2	40*
C[C@H]1CN([C@@H](C)CO)C(=O)Cc2cc(NC(=O)C3CCCCC3)ccc2O[C@@H]1CN(C)Cc1ccc(C(F)(F)F)cc1	-2	39*	-3	-23	x	1
C[C@@H]1CN([C@H](C)CO)S(=O)(=O)c2ccc(-c3ccc(C(=O)N(C)C)cc3)cc2O[C@H]1CN(C)C(=O)C1CC1	-1	x	-6	3	x	x
C=C(C)C(=O)N1CC2(CC(c3cccc(NC(=O)/C=C\C)c3)=NO2)C[C@H]1C(N)=O (stereo partly drawn)	0	128*	3	x	-5	-5
Cc1cc(C(F)F)n2ncc(C(=O)NCc3ccccc3)c2n1	x	x	-5	x	-5	x
CN1CCCN=C1/C=C/c1cccs1	13	74*	x	2	-5	2
CCC(=O)N1[C@H](CO)[C@@H](c2ccc(C3=CCCC3)cc2)[C@@H]1CN(C)C(C)=O	0	u	-3	14	x	x
C/C=C/C(=O)Nc1cccc(C2=NOC3(C2)C[C@H](C(N)=O)N(C(=O)/C=C/C)C3)c1 (stereo partly drawn)	4	-6	x	9	-11	x
COc1cc2c(cc1OC)CN(C(=O)Cc1ccccc1)CC2	-4	7	6	63*	-21	-1
C[C@H]1CN([C@@H](C)CO)C(=O)c2cc(-c3cccc(C#N)c3)cnc2O[C@@H]1CN(C)Cc1cncnc1	3	-8	5	1	x	-1
Cc1ccn2cc(-c3cccc(S(=O)(=O)N4CCCCC4)c3)nc2c1	-44*	1	-1	57	-7	0
CCCC#Cc1ccc2c(c1)O[C@@H](CN(C)Cc1ccccc1)[C@H](C)CN([C@H](C)CO)S2(=O)=O	-4	x	0	-4	x	x
SMILES	rRNA inh HTS	DENV2 CPE rescue	PGC1a acetyl inh	INS-1E GSIS act	CaV13 FRET inh	ERAP1 inh
COC(=O)c1ccccc1Oc1nc(Cl)cc(OC)n1	x	x	1	41	-2	x
COCC(=O)Nc1ccc2c(c1)C(=O)N(C)C[C@H](OC)[C@@H](C)CN(C(=O)c1cccnc1)[C@H](C)CO2	0	-10	10	3	x	2
O=[N+]([O-])c1ccc(/C=N\N2CCN(c3ccc(Cl)cc3)CC2)cc1	x	x	-6	x	-3	x
CCCc1[nH]n(-c2nc3ccccc3s2)c(=O)c1C=NCCN1CCOCC1	x	x	7	0	-9	x
CO[C@H]1CN(C)C(=O)c2ccc(NC(=O)Nc3cccc(Cl)c3)cc2OC[C@@H](C)N(C(=O)Nc2c(C)noc2C)C[C@@H]1C	-4	2	x	-12	x	0
COC(=O)[C@H](Cc1ccccc1)NC(=O)Cn1cnc(C(=O)Nc2ccc(C)c(C)c2)n1	4	3	-1	1	-8	x
CCC(=O)N(C)C[C@@H]1Oc2ncc(-c3ccccc3F)cc2C(=O)N([C@@H](C)CO)C[C@@H]1C	-1	-5	4	17	x	-1
COc1ccccc1C(OC(=O)c1cccs1)C(=O)NCC1CCCO1 (stereo not drawn)	x	x	7	57*	-5	x
O=C1Nc2ccccc2/C1=C/c1ccccc1F	-29*	-6	2	11	-18	0
OCCCCc1nccc2c1[nH]c1ccccc12	5	-3	x	10	-19	1
Cc1ccc(NS(=O)(=O)c2cccc(C(=O)NCCCn3ccnc3)c2)cc1	1	-5	x	-5	-12	1
Cc1noc(C)c1NC(=O)Nc1ccc2c(c1)C(=O)N([C@H](C)CO)C[C@H](C)[C@@H](CN(C)Cc1ccccc1)O2	3	23*	x	10	x	4
COc1ccc(C(C)NC(=S)NCc2ccc(F)cc2)cc1 (stereo not drawn)	-16	-4	-5	-21	x	-1
Cc1noc(C)c1NC(=O)Nc1ccc2c(c1)C(=O)N([C@@H](C)CO)C[C@H](C)[C@H](CN(C)Cc1ccccc1)O2	3	23*	x	6	x	1
COc1ccc2nc(N3C(=O)C(O)=C(C(=O)c4ccco4)C3c3ccccc3OC)sc2c1 (stereo not drawn)	-32*	-7	-11	-17	-6	1
COc1cccc(C(O)c2nc(-c3ccc(N(C)C)cc3)cs2)c1 (stereo not drawn)	-1	-11	-2	x	-11	-1
COc1ccc(NS(=O)(=O)c2cccc3cccnc23)cc1	x	x	-8	x	x	x
CC(C)NC(=O)Nc1ccc2c(c1)C(=O)N([C@@H](C)CO)C[C@@H](C)[C@@H](CN(C)C)O2	0	u	-5	15	x	0
O=C(Nc1ccc2snnc2c1)N1CCOCC1	x	x	x	x	-5	x
